The list is not random: actives were taken first. Their share in the collection is about 2.3%.
PfM18AAP inh-1 = blocks P. falciparum M18 aspartyl aminopeptidase; recombinant PfM18AAP, H-Glu-NHMec fluorogenic cleavage; AID 1822; hit rate 1.2% among 290,000; inhibition, % at 7.35 µM;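 active = inhibition above the campaign mean inhibition over all tested compounds plus 3 SD, cut at about 28% in these data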
Rce1 inh = inhibitors of yeast Ras-converting enzyme; Q03530; calls only; yeast membranes, quenched prenylated peptide cleavage fluorescence; hit rate 0.27% among 290,000;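 active = fall in fluorescence gain of 50% or more versus controls, with final raw signal at or below 3038400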
Target sequence (Q03530 whole entry, looked up): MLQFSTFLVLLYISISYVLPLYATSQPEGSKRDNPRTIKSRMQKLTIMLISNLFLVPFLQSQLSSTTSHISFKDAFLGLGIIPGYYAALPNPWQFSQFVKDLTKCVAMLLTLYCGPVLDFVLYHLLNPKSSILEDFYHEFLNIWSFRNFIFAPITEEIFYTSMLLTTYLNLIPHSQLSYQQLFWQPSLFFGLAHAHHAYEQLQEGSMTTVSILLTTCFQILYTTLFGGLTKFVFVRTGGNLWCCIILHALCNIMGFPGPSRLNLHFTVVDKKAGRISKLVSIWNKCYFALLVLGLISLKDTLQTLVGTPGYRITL
DNA FID counter = counter-screen for HCV NS3 helicase inhibitors: DNA intercalator displacement. DNA fluorescent intercalator displacement, fluorescence. AID 1845. hit rate 0.17% among 290,000. inhibition, % at 7.9 µM; in the data active = inhibition above about 37%;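 also: higher means more ethidium bromide displaced from hairpin DNA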
Kir21 inh = inhibitors of mouse Kir2.1 inward-rectifier potassium channel; B-score at 10 µM; AID 1672; P35561; hit rate 0.85% among 310,000; HEK293-Kir2.1, FluxOR thallium flux fluorescence; hits give low values;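 active = fluorescence ratio B-score at or below minus 3 SD of library scores, with starting-brightness B-score within 2 SD, cut at about -4.2 in these data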;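 also: channel flux triggered by added potassium and thallium sulfate stimulus; B-score of peak minus minimum fluorescence over baseline after thallium stimulus; more negative B-score means stronger Kir2.1 block with less thallium influx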
PfM18AAP inh-2 = PfM18AAP inhibition, confirmation. recombinant PfM18AAP, H-Glu-NHMec fluorogenic cleavage. inhibition, % at 7.35 µM. shares compounds with PfM18AAP inh-1. hit rate 28% among 2,400;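 active = mean inhibition over replicate wells above the hit cutoff set for the earlier primary screen, cut at about 29% in these data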
CTSL1 confirm = counter-screen for PFM18AAP inhibitors: confirmation of human cathepsin L inhibitors; 2,400 tested, under 10 active; inhibition, % at 5.96 µM; purified cathepsin L1, Z-Leu-Arg-MCA fluorescence; shares compounds with PfM18AAP inh-1;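 active = average inhibition across replicates above the hit cutoff set in the earlier primary screen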
Target sequence (P07711 whole entry, looked up): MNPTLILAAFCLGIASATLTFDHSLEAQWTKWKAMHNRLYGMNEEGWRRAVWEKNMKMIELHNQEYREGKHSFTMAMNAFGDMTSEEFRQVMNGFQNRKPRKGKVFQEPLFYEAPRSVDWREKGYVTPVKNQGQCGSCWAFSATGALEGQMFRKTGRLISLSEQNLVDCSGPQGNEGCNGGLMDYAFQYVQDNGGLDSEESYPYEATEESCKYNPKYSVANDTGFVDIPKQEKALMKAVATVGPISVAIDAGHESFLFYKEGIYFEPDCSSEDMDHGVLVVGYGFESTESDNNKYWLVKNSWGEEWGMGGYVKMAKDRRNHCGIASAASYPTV
A number is an active result; . = inactive; / = no result shown.

SMILES	PfM18AAP inh-1	Rce1 inh	DNA FID counter	Kir21 inh	PfM18AAP inh-2	CTSL1 confirm
COc1cc(C(=O)OCC(=O)N2CCC(Cc3ccccc3)CC2)cc(OC)c1OC	/	.	/	.	/	/
Cc1[nH]c(=S)c(C#N)c(C)c1CCC#N	38.0	.	.	.	37.2	.
CCN(c1ccccc1)S(=O)(=O)c1ccc(C(=O)Nc2ccc(C)cn2)cc1	/	.	/	.	/	/
O=C(NCCC1CCCCN1S(=O)(=O)c1ccccc1)C(=O)NCc1cccnc1 (configuration not stated)	/	.	/	.	/	/
Nc1nc(-c2cc(O)ccc2[N+](=O)[O-])cc(-c2ccccc2)c1[N+](=O)[O-]	45.5	.	.	.	.	.
O=C(CSc1ncn[nH]1)N1CCCCC1	45	.	.	.	.	.
COc1ccccc1OCC(=O)Nn1c(=S)[nH]c2ncccc2c1=O	.	.	.	.	/	/
Cc1c(C)c2cc(Cl)c(OCC(=O)NCCCn3ccnc3)cc2oc1=O	.	.	.	.	/	/
Cc1ccc2nc(/C(C#N)=C/c3ccc(O)c(O)c3)[nH]c2c1	60	.	.	.	36	.
FC(F)Oc1ccc(NC(=S)Nn2cnnc2)cc1	80.3	.	.	.	65.6	.
Oc1ccc(-c2nc3ccc4ccccc4c3c3c2CCC3)cc1O	47	.	.	.	32	.
CCN=c1scc(-c2ccco2)n1/N=C/c1ccc(O)cc1	.	.	.	.	/	/
COc1ccc(CNC(=O)c2nn(-c3ccccc3)cc2OC)cc1	.	.	.	.	/	/
COc1ccc(C2Nc3ccccc3C(=O)N2Cc2ccccc2)cc1OC (configuration not stated)	/	.	/	.	/	/
O=C1/C(=C/c2ccco2)SC(=S)N1CCC(=O)N1CCCCC1CCO (configuration not stated)	31.8	.	.	.	.	.
Cc1ccc(N2CCN(S(=O)(=O)c3ccc4oc(=O)ccc4c3)CC2)cc1Cl	.	.	.	.	/	/
Cc1cc(NS(=O)(=O)c2ccc(Nc3nc(-c4ccc(O)cc4)cs3)cc2)no1	43	.	.	.	.	.
O=C(NCCCN1CCCC1=O)c1cccc(NS(=O)(=O)c2ccc(Br)cc2)c1	/	.	/	.	/	/
O=C(N/N=C/c1c[nH]c2ccccc12)c1ccc(O)c(O)c1	70	.	.	.	50	.
CCCC(=O)N(c1ccc2oc(=O)sc2c1)S(=O)(=O)c1cccs1	37	/	.	/	.	.
O=C(NNc1cccc(Cl)n1)Nc1ccc(Cl)cc1	56	.	.	.	36	.
Cc1nnc(N/N=C/c2cc([N+](=O)[O-])c(N3CCC(C)CC3)cc2N2CCC(C)CC2)n1N	50	.	.	.	.	.
Cc1cc(C)nc(NNC(=O)c2ccccc2O)n1	43	.	.	.	.	.
Cn1cc(P(=S)(N2CCOCC2)N2CCOCC2)cc1P(=O)(N1CCOCC1)N1CCOCC1	.	.	.	.	/	/
CSC1=NS(=O)(=O)c2c(C)nn(C)c2S1	57	.	.	.	.	.
SMILES	PfM18AAP inh-1	Rce1 inh	DNA FID counter	Kir21 inh	PfM18AAP inh-2	CTSL1 confirm
CC(=O)Oc1ccccc1C(=O)OCCN=C1NS(=O)(=O)c2ccccc21	.	.	.	.	/	/
N#Cc1c(Nc2ccccc2C(F)(F)F)s[nH]c1=O	36.0	.	.	.	.	.
COc1cc(N=c2ssnc2Cl)cc(OC)c1OC	39.0	.	.	.	.	.
N#Cc1c(N)sc2c1CCCCCC2	43	.	.	.	.	.
C(=C\c1ccccc1)/C=N/Nc1nc2ccccc2s1	.	.	.	.	/	/
COc1ccc(OC)c(CCNC(=O)Cn2sc3nc(C)cc(C)c3c2=O)c1	51.2	.	.	.	.	.
Cc1c(O)ccc(C(=O)CN2CCN(Cc3ccc4c(c3)OCO4)CC2)c1O	93	.	98	.	.	.
CC1CCCN(CCCN2C(=O)C3C(C(=O)Nc4cccc(Cl)c4)C4C=CC3(O4)C2C(=O)NC2CCCCC2)C1 (configuration not stated)	.	.	.	.	/	/
O=C(CSc1ncn[nH]1)Nc1ncc(C(F)(F)F)cc1Cl	84	.	.	.	74	.
O=C(COc1ccccc1)NNc1nc2c(F)cc(F)cc2s1	.	.	.	.	/	/
CCN(CC)c1ccc2c(c1)CCCN2	32	.	.	.	.	.
COCCn1c(SCC#N)nnc1-c1ccc([N+](=O)[O-])cc1	.	.	.	.	/	/
O=C(CSCc1ccc(Cl)cc1)Nc1ccccc1O	.	.	.	.	/	/
COc1cccc(C(=O)Nc2cccc(-c3ccc(N4CCOCC4)nn3)c2)c1OC	/	.	/	.	/	/
Cc1ccc(CC(=O)NC2CCSC2=O)cc1 (configuration not stated)	.	/	.	.	/	/
O=C(NNc1cc(Cl)ccc1Cl)c1cccs1	51.9	.	.	.	.	.
COc1cccc(NC2SC(=O)N(c3ccccc3)C2=O)c1 (configuration not stated)	35	.	.	.	.	.
CC(C)n1c(=O)[nH][nH]c1=S	57	.	.	.	36	.
CCC(CC)c1nnc(NC(=O)Cc2cccs2)s1	39.5	.	.	.	.	.
O=C(OCC(=O)N1CCCC1)c1ccc(S(=O)(=O)Nc2ccccc2)cc1	.	.	.	.	/	/
O=C1NC(=S)SC1=C1CCCC1	36	.	.	.	.	.
COc1cccc(C(=O)Nn2cnnc2)c1OC	43	.	.	.	52	.
O=C(NCCCN1CCOCC1)c1sc2cc([N+](=O)[O-])ccc2c1Cl	59	.	.	.	33	.
CCOC(=O)CSc1nc2ccc(N3CCOCC3)cc2c(=O)n1Cc1ccc2c(c1)OCO2	37	.	.	.	.	.
COC(=O)/C=C/c1ccc(OC(=O)OC)c(OC(=O)OC)c1	74.5	.	.	.	34.2	.
SMILES	PfM18AAP inh-1	Rce1 inh	DNA FID counter	Kir21 inh	PfM18AAP inh-2	CTSL1 confirm
CC(NC(=O)Cn1cccc1C(=O)c1ccccc1)c1ccccc1 (configuration not stated)	.	.	.	.	/	/
COc1cccc(/C=N/n2c(N)c(S(=O)(=O)c3cccs3)c3nc4ccccc4nc32)c1OC	.	.	.	.	/	/
Cc1cc(C)n2c(=S)[nH]nc2n1	81	.	.	.	72	.
N#CC1=C(N)Nc2ncnn2C1c1ccccc1 (configuration not stated)	38	.	.	.	.	.
CCc1nnc(NC(=O)CSc2nnc(CNC(=O)c3ccc(OC)c(OC)c3)o2)s1	41.8	.	.	.	.	.
Oc1ccc(N2CCN(Cc3cc4c(cc3Br)OCCO4)CC2)cc1	39	.	.	.	.	.
COc1cc(Cl)ccc1OCc1cc(C(=O)N(C)C2CC(C)(C)NC(C)(C)C2)no1	.	.	.	.	/	/
Nc1nonc1C(=Nc1ccccc1)NO	43	.	.	.	31	.
Cc1ccc(CNc2ccc3c(c2)ncn3C)cc1	.	.	.	.	/	/
COCCN=c1scc(-c2ccccc2)n1/N=C/c1c[nH]c2ccccc12	.	.	.	.	/	/
COC(=O)C1=C(C)OC(N)=C(C#N)C1c1ccccc1 (configuration not stated)	.	.	.	.	/	/

Screening results as filed in PubChem.
